Screens from PubChem BioAssay.
Mcl1 Noxa PPI – Mcl-1/Noxa interaction inhibition; TR-FRET Mcl-1/Noxa peptide binding, 2 h; Q07820; AID 1022; inhibition, % at 21.7 µM; 1.5% of 220,000 active;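 active = compounds that cut the protein-peptide binding signal by more than 50% relative to plate controls in a single-dose test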;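 also: His-tagged Mcl-1 with rhodamine Noxa BH3 peptide and terbium anti-His antibody; 0% = Mcl-1 plus Noxa peptide wells and 100% = peptide-only wells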
Target sequence (Q07820 whole entry, looked up): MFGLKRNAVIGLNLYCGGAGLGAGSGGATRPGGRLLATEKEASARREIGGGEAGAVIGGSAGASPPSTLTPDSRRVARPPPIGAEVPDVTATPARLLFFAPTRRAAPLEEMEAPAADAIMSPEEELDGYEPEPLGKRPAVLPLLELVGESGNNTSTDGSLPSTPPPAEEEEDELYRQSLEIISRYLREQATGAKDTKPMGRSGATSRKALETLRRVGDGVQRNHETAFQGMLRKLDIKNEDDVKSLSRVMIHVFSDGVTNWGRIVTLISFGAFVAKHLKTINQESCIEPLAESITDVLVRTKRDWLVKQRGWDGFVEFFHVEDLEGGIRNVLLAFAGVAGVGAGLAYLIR
Bcl-xL primary – blocks human Bcl-xL binding to Bim BH3 peptide; GST-Bcl-xL / FITC-Bim BH3 peptide fluorescence polarization; inhibition, % at 10.9 µM; 0.7% of 320,000 active; AID 2129;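 active = inhibition above the mean of all tested compounds plus 3 SD, cutoff set per campaign, cut at about 30% in these data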;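 also: 0% = DMSO wells and 100% = unlabeled Bim-BH3 peptide competitor; inhibitors lower millipolarization by displacing the labeled peptide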
Target sequence (Q07817 whole entry, looked up): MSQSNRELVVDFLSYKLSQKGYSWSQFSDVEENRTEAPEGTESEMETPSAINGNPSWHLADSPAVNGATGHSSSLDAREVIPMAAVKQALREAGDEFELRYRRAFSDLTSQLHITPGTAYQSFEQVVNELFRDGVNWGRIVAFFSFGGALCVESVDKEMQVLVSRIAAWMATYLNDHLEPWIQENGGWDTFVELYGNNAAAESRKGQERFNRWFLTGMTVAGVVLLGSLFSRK
GLD-1 TGE inh – GLD-1-TGE RNA interaction inhibition (C. elegans); Q17339; purified GLD-1 + fluorescein TGE RNA, fluorescence polarization; inhibition, % at 5.96 µM; 0.44% of 320,000 active; AID 2280;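 active = percent inhibition above a per-plate cutoff, the plate mean of test compounds plus 3 SD, cut at about 30% in these data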;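 also: 0% = DMSO wells with GLD-1 and probe and 100% = wells lacking GLD-1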
MCL1 BIM primary – inhibitors of human MCL1 binding to BIM-BH3 peptide | Q07820 | GST-MCL1 / FITC-Bim-BH3 fluorescence polarization | inhibition, % at 10.9 µM | 0.68% of 320,000 active;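 active = inhibition above the mean inhibition of all tested compounds plus 3 SD, set per campaign, cut at about 40% in these data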;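 also: 0% = DMSO wells and 100% = unlabeled Bim-BH3 peptide control; higher means more loss of mP so more displacement of Bim peptide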
Bim-Mcl-1 – disrupts Bim peptide binding to human Mcl-1; Bead-based flow cytometry, Bim peptide-Mcl-1 binding; inhibition, % at 10 µM; 0.1% of 190,000 active; in the data active = inhibition above about 40%;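 also: 0% = no compound tracer wells and 100% = peptide blocker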
Mcl1 Bid PPI – disrupts binding of human Mcl-1 to Bid peptide; 0.97% of 220,000 active; TR-FRET Mcl-1/Bid-Dy647 peptide binding, 1536-well; AID 1021; inhibition, % at 21.7 µM;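 active = compounds that cut the binding signal by more than half at the single screening dose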;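 also: His-tagged Mcl-1 with europium anti-His antibody binding Bid BH3 peptide; 0% = Mcl-1 plus peptide wells and 100% = peptide-only wells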
BCLXL inh confirm – counter-screen for MCL1 inhibitors: confirmation of human Bcl-xL inhibitors; inhibition, % at 10.9 µM; 54% of 1,700 active; shares compounds with MCL1 BIM primary; GST-Bcl-xL / FITC-Bim BH3 peptide FP binding;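 active = inhibition above a cutoff equal to the mean inhibition of all tested compounds plus 3 SD, cut at about 30% in these data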;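 also: 0% = DMSO wells and 100% = unlabeled Bim BH3 control peptide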
MCL1 inh confirm – MCL1-BIM-BH3 interaction inhibition, confirmation; shares compounds with MCL1 BIM primary; 61% of 1,700 active; GST-MCL1 / FITC-Bim-BH3 fluorescence polarization; inhibition, % at 10.9 µM;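 active = inhibition above the average of all tested compounds plus 3 SD, cut at about 40% in these data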;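 also: 0% = DMSO wells and 100% = unlabeled Bim-BH3 control peptide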
The depositor's hits bear a star; nt = not tested or not shown; + = active, no number. A selection: hits, their analogues and other compounds. The true share with any hit is near 2.3%.

SMILES	Mcl1 Noxa PPI	Bcl-xL primary	GLD-1 TGE inh	MCL1 BIM primary	Bim-Mcl-1	Mcl1 Bid PPI	BCLXL inh confirm	MCL1 inh confirm
COc1ccc(C(=O)COC(=O)c2cccs2)cc1	nt	nt	4	nt	nt	nt	nt	nt
O=S(=O)([O-])C(c1ccccc1)[n+]1ccccc1 (stereo not drawn)	nt	8	-2	47*	nt	nt	-1	2
COc1ccc(NC(=O)c2cc(-c3ccco3)nc3ccccc23)cc1S(=O)(=O)N1CCOCC1	101*	9	3	42*	nt	-25	38*	37
COC(=O)CN(c1ccccc1)S(=O)(=O)c1ccc(F)cc1	7	2	0	+	-2	-1	8	10
CCC(C)Sc1ccc(-c2nc3ccc(C)cn3c2NC2CCCCC2)cc1 (stereo not drawn)	nt	48*	15	48*	nt	nt	18	16
Nc1ncc(N=Nc2cc(C(=O)O)ccc2Cl)s1	67*	17	4	45*	nt	-65	36*	82*
COc1ccc(/C=C/C(=O)OCC(=O)Nc2ccc(N3CCOCC3)cc2)cc1	-3	5	-2	1	0	-1	nt	nt
Cc1ccc(-c2cc(C(=O)N3CCN(c4ccc(F)cc4)CC3)c3ccccc3n2)o1	44	5	-3	11	0	-62	nt	nt
CC1=CC2=C(OC1N(C)C)c1cccc3cccc(c13)C2=O (stereo not drawn)	13	122*	110*	143*	4	-5	36*	39
O=C1/C(=C\c2cc([N+](=O)[O-])ccc2O)SC(=S)N1Cc1ccc(Cl)cc1	nt	76*	47*	66*	nt	nt	88*	105*
CC[C@H](C)/C=C(C)/C=C/C(=O)Cc1cc(O)c(C)c(O)c1C=O	18	18	17	22	nt	-75	nt	nt
C/C(O)=c1/ccc2cccc3nc(C)nc1c23	1	71*	22	61*	3	-28	62*	57*
COc1cccc(CNC(=O)CCS(=O)(=O)Cc2ccc(C)cc2)c1	nt	2	-2	9	nt	nt	nt	nt
O=C(NC(c1ccccc1)c1cc(Cl)c2cccnc2c1O)c1cccnc1 (stereo not drawn)	-27	6	3	8	-4	-18	nt	nt
CNC(=S)Nc1cccc(-c2cnc3ccccc3n2)c1	nt	-1	0	7	nt	nt	nt	nt
Cc1c2ccccc2nc2c(F)c(NCCO)c(F)c(F)c12	-34	157*	83*	+	-1	-55	+	+
Cc1cc(C(=O)OCC(=O)NC2CCCCC2C)c2ccccc2n1 (stereo not drawn)	nt	nt	4	nt	nt	nt	nt	nt
Cc1cc2nccc(-c3ccc(Cl)c([N+](=O)[O-])c3)n2n1	2	1	5	0	3	-20	nt	nt
O=S(=O)(c1cc(O)ccc1O)c1cccc2c(S(=O)(=O)c3cc(O)ccc3O)cccc12	nt	9	8	46*	nt	nt	24	52*
CCCN1CCN(S(=O)(=O)c2cn(C)nc2C)CC1	nt	66*	27	84*	nt	nt	77*	96*
CC1(C)Cc2c(sc3ncn(N)c(=N)c23)CO1	11	4	1	9	-1	-61	nt	nt
CC(=O)Nc1ccc(NC(=O)[C@@H](NC(=O)c2ccccc2F)C(C)C)cc1	nt	6	0	-8	nt	nt	nt	nt
O=c1[nH]c(O)c(/C=C2\C=Nc3ccccc32)[nH]1	-3	nt	nt	nt	nt	-30	nt	nt
Nc1cc(OCC(F)(F)F)cc([N+](=O)[O-])c1	0	6	-3	-1	-2	-36	nt	nt
O=C1NC(=Nc2ccccc2)S/C1=C\c1ccccc1	nt	-1	-3	-6	nt	nt	nt	nt
SMILES	Mcl1 Noxa PPI	Bcl-xL primary	GLD-1 TGE inh	MCL1 BIM primary	Bim-Mcl-1	Mcl1 Bid PPI	BCLXL inh confirm	MCL1 inh confirm
O=C(Cc1ccccc1)NN1CCCCC1	nt	3	4	14	nt	nt	nt	nt
CN1/C(=C\C=N\NC(=O)c2ccc(O)cc2)C(C)(C)c2ccccc21	-3	39*	32*	47*	-4	-98	-15	-28
CCc1nnc(NC(=O)c2cc(-c3ccccn3)nc3ccccc23)s1	24	7	-1	6	1	16	nt	nt
CSC1=NSC2=NC(=O)/C(=C\c3coc4ccccc4c3=O)C(=N)N12	-31	-17	-91	-39	-3	-32	nt	nt
COC(=O)CCC(=O)OC1(C)C(=O)C=C2C=C(C3CC3)OC=C2C1=O (stereo not drawn)	nt	54*	67*	55*	nt	nt	48*	70*
O=C(CN1C(=O)CCSc2ccc(S(=O)(=O)N3CCOCC3)cc21)Nc1cccc(F)c1	nt	-1	2	-1	nt	nt	nt	nt
COc1ccc(NS(=O)(=O)c2cc(NC(=O)c3ccccn3)ccc2OC)cc1Br	nt	nt	14	nt	nt	nt	nt	nt
O=C1CC(C(=O)N2CCN(c3ccccc3)CC2)CN1Cc1ccccc1 (stereo not drawn)	nt	nt	4	nt	nt	nt	nt	nt
Brc1cccc(C2Nc3cccc4cccc(c34)N2)c1	nt	27	19	44*	nt	nt	24	26
CSc1c(CC(=O)Nc2ccccc2Cl)n(Cc2ccccc2)c2ccccc12	nt	4	-10	0	-2	-22	nt	nt
COc1cccc2c1C(=O)c1c(O)c3c(c(O)c1C2=O)C[C@](O)(C(C)=O)C[C@H]3O[C@@H]1C[C@@H](N)[C@@H](O)[C@@H](C)O1	nt	+	+	+	nt	nt	+	+
CCS(=O)(=O)NCc1ccc2[nH]c3c(c2c1)CCCC3	3	59*	40*	73*	-3	-40	49*	70*
COC(=O)Cn1cnc2c(cnn2-c2ccc(C)cc2)c1=O	nt	5	7	6	nt	nt	nt	nt
Cc1ccc(-c2nnc3ccc(SCC(=O)NCc4ccco4)nn23)cc1	15	1	2	-1	0	4	nt	nt
COc1ccc(NC(=O)C2Cc3ccccc3CN2C(=O)c2ccccc2)cn1 (stereo not drawn)	1	81*	55*	77*	-3	-28	75*	93*
COc1ccc(CNS(=O)(=O)c2cn(C)c(=O)n(C)c2=O)cc1	nt	-1	-7	5	nt	nt	nt	nt
N#CCSc1ccccc1NC(=O)COC(=O)Cc1c[nH]c2ccccc12	nt	-10	-15	-25	nt	nt	nt	nt
Cc1ccc(C)c(NC(=O)CCC(=O)N/N=C/c2cc([N+](=O)[O-])ccc2O)c1	-23	8	-2	12	-1	-41	nt	nt
CC1CN(c2nc3ccccc3nc2NS(=O)(=O)c2ccccc2)CC(C)O1 (stereo not drawn)	nt	nt	4	nt	nt	nt	nt	nt
O=C(CN1C(=O)/C(=C/c2ccco2)SC1=S)Nc1ccc(O)c(C(=O)O)c1	nt	34*	-8	58*	nt	nt	23	47*
